# According to the supplement of paper PMC8728848:
# Many of the other results were omitted from the sample, so the strongest signals are more common in it than they were.
# B1: FimA-N1 (Actinomyces oris) (protein)
# chain: MHHHHHHSSGVDLGTENLYFQSNATETPNYGNIKTDATGSLVIHKHLTGGGKDIGTPTGTAQNADDKGPAVEGVVFTAYPITDINLKDPAGWDTISNLSRTGVPDSACANPAAPTLGAHQFGTPKVSPATTKEGLATITEMPVQAYLVCETTTPGDIVQKAKPFVVTIPHPNTAAGADGQWIYDVNVYPKNEAIDVDKTIQAQK
# Tests used:
# Assay in all cases: glycan array binding signal (z-score within array); higher = stronger binding
# Settings in all cases: glycan notation: IUPAC condensed, linker removed
# [1] = biological target: Fuc(a1-2)Gal(b1-3)GalNAc(b1-3)Gal
# Procedure, shortened: (§1)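 The Consortium for Functional Glycomics database supplied 3228 glycan arrays, of which those lacking an available protein sequence were dropped. The binding signal, a within-array Z-score, was averaged across arrays of the same protein sequence and across linkers. Negative scores can be read as non-binding.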
# [2] = biological target: Fuc(a1-2)Gal(b1-3)GalNAc(b1-3)Gal(a1-4)Gal(b1-4)Glc
# Procedure, shortened: as §1
# Fuc(a1-2)Gal(b1-3)GlcNAc = biological target: Fuc(a1-2)Gal(b1-3)GlcNAc
# Procedure, shortened: as §1
# [3] = biological target: Fuc(a1-2)[Gal(a1-3)]Gal(b1-3)GalNAc(b1-3)Gal(a1-4)Gal(b1-4)Glc
# Procedure, shortened: as §1
# [4] = biological target: Fuc(a1-2)[Gal(a1-3)]Gal(b1-3)GlcNAc
# Procedure, shortened: as §1
# [5] = biological target: Fuc(a1-2)[GalNAc(a1-3)]Gal(b1-4)GlcNAc(b1-3)Gal(b1-4)GlcNAc(b1-3)Gal(b1-4)GlcNAc
# Procedure, shortened: as §1
# [6] = biological target: Fuc(a1-2)[GalNAc(a1-3)]Gal(b1-4)[Fuc(a1-3)]GlcNAc
# Procedure, shortened: as §1
# [7] = biological target: Fuc(a1-2)[GalNAc(b1-3)]Gal
# Procedure, shortened: as §1
# Fuc(a1-3)GlcNAc = biological target: Fuc(a1-3)GlcNAc
# Procedure, shortened: as §1
# [8] = biological target: Fuc(a1-3)[Gal(b1-4)]GlcNAc(b1-2)Man
# Procedure, shortened: as §1
# Gal(a1-3)Gal(b1-3)GlcNAc = biological target: Gal(a1-3)Gal(b1-3)GlcNAc
# Procedure, shortened: as §1
# [9] = biological target: Gal(a1-3)Gal(b1-3)GlcNAc(b1-2)Man(a1-3)[Gal(a1-3)Gal(b1-3)GlcNAc(b1-2)Man(a1-6)]Man(b1-4)GlcNAc(b1-4)GlcNAc
# Procedure, shortened: as §1
# [10] = biological target: Gal(a1-3)Gal(b1-4)GlcNAc(b1-3)GalNAc
# Procedure, shortened: as §1
# [11] = biological target: Gal(a1-4)Gal(b1-4)GlcNAc(b1-2)Man(a1-3)[Gal(a1-4)Gal(b1-4)GlcNAc(b1-2)Man(a1-6)]Man(b1-4)GlcNAc(b1-4)GlcNAc
# Procedure, shortened: as §1
# Gal(b1-2)Gal = biological target: Gal(b1-2)Gal
# Procedure, shortened: as §1
# Gal(b1-3)Gal(b1-4)GlcNAc = biological target: Gal(b1-3)Gal(b1-4)GlcNAc
# Procedure, shortened: as §1
# [12] = biological target: Gal(b1-3)GalNAc(a1-3)[Fuc(a1-2)]Gal(b1-4)GlcNAc
# Procedure, shortened: as §1
# [13] = biological target: Gal(b1-3)GlcNAc(b1-2)Man(a1-3)[Gal(b1-3)GlcNAc(b1-2)Man(a1-6)]Man(b1-4)GlcNAc(b1-4)[Fuc(a1-6)]GlcNAc
# Procedure, shortened: as §1
# [14] = biological target: Gal(b1-3)GlcNAc(b1-2)[Gal(b1-3)GlcNAc(b1-6)]Man(a1-6)[Gal(b1-3)GlcNAc(b1-2)Man(a1-3)]Man(b1-4)GlcNAc(b1-4)GlcNAc
# Procedure, shortened: as §1
# Gal(b1-4)Gal = biological target: Gal(b1-4)Gal
# Procedure, shortened: as §1
# Gal(b1-4)GlcNAc = biological target: Gal(b1-4)GlcNAc
# Procedure, shortened: as §1
# [15] = biological target: Gal(b1-4)GlcNAc(b1-2)[Gal(b1-4)GlcNAc(b1-4)]Man(a1-3)[Gal(b1-4)GlcNAc(b1-2)[Gal(b1-4)GlcNAc(b1-6)]Man(a1-6)]Man(b1-4)GlcNAc(b1-4)GlcNAc
# Procedure, shortened: as §1
# [16] = biological target: Gal(b1-4)GlcNAc(b1-3)Gal(b1-4)GlcNAc(b1-3)Gal(b1-4)GlcNAc(b1-3)Gal(b1-4)GlcNAc(b1-2)[Gal(b1-4)GlcNAc(b1-3)Gal(b1-4)GlcNAc(b1-3)Gal(b1-4)GlcNAc(b1-3)Gal(b1-4)GlcNAc(b1-6)]Man(a1-6)[Gal(b1-4)GlcNAc(b1-3)Gal(b1-4)GlcNAc(b1-3)Gal(b1-4)GlcNAc(b1-3)Gal(b1-4)GlcNAc(b1-2)Man(a1-3)]Man(b1-4)GlcNAc(b1-4)[Fuc(a1-6)]GlcNAc
# Procedure, shortened: as §1
# [17] = biological target: Gal(b1-4)GlcNAc(b1-3)Gal(b1-4)GlcNAc(b1-3)Gal(b1-4)GlcNAc(b1-3)Gal(b1-4)GlcNAc(b1-3)Gal(b1-4)GlcNAc(b1-2)Man(a1-3)[Gal(b1-4)GlcNAc(b1-3)Gal(b1-4)GlcNAc(b1-3)Gal(b1-4)GlcNAc(b1-3)Gal(b1-4)GlcNAc(b1-3)Gal(b1-4)GlcNAc(b1-2)Man(a1-6)]Man(b1-4)GlcNAc(b1-4)GlcNAc
# Procedure, shortened: as §1
# [18] = biological target: Gal(b1-4)GlcNAc(b1-3)Gal(b1-4)[Fuc(a1-3)]GlcNAc(b1-3)Gal(b1-4)[Fuc(a1-3)]GlcNAc
# Procedure, shortened: as §1
# Gal3S(b1-3)GlcNAc = biological target: Gal3S(b1-3)GlcNAc
# Procedure, shortened: as §1
# Gal3S(b1-4)Glc6S = biological target: Gal3S(b1-4)Glc6S
# Procedure, shortened: as §1
# [19] = biological target: Gal3S(b1-4)[Fuc(a1-3)]Glc6S
# Procedure, shortened: as §1
# [20] = biological target: Gal3S(b1-4)[Fuc(a1-3)]GlcNAc6S
# Procedure, shortened: as §1
# Gal4S6S(b1-4)GlcNAc = biological target: Gal4S6S(b1-4)GlcNAc
# Procedure, shortened: as §1
# Gal6S(b1-4)GlcNAc = biological target: Gal6S(b1-4)GlcNAc
# Procedure, shortened: as §1
# [21] = biological target: GalNAc(b1-3)Gal(a1-4)Gal(b1-4)GlcNAc
# Procedure, shortened: as §1
# [22] = biological target: GalNAc(b1-3)Gal(a1-6)Gal(b1-4)Glc
# Procedure, shortened: as §1
# GalNAc(b1-4)GlcNAc = biological target: GalNAc(b1-4)GlcNAc
# Procedure, shortened: as §1
# [23] = biological target: GlcNAc(a1-4)Gal(b1-4)GlcNAc
# Procedure, shortened: as §1
# [24] = biological target: GlcNAc(a1-4)Gal(b1-4)GlcNAc(b1-3)Gal(b1-4)[Fuc(a1-3)]GlcNAc(b1-3)Gal(b1-4)[Fuc(a1-3)]GlcNAc
# Procedure, shortened: as §1
# [25] = biological target: GlcNAc(b1-3)Gal(b1-4)GlcNAc(b1-2)Man(a1-3)[GlcNAc(b1-3)Gal(b1-4)GlcNAc(b1-2)Man(a1-6)]Man(b1-4)GlcNAc(b1-4)[Fuc(a1-6)]GlcNAc
# Procedure, shortened: as §1
# Kdn(a2-3)Gal(b1-4)Glc = biological target: Kdn(a2-3)Gal(b1-4)Glc
# Procedure, shortened: as §1
# [26] = biological target: Neu5Ac(a2-3)Gal(b1-3)GlcNAc(b1-3)Gal(b1-4)GlcNAc
# Procedure, shortened: as §1
# [27] = biological target: Neu5Ac(a2-3)Gal(b1-3)GlcNAc(b1-6)GalNAc
# Procedure, shortened: as §1
# [28] = biological target: Neu5Ac(a2-3)Gal(b1-4)GlcNAc(b1-2)Man(a1-3)[Neu5Ac(a2-6)Gal(b1-4)GlcNAc(b1-2)Man(a1-6)]Man(b1-4)GlcNAc(b1-4)GlcNAc
# Procedure, shortened: as §1
# [29] = biological target: Neu5Ac(a2-3)Gal(b1-4)GlcNAc(b1-2)[Neu5Ac(a2-3)Gal(b1-4)GlcNAc(b1-6)]Man(a1-6)[Neu5Ac(a2-3)Gal(b1-4)GlcNAc(b1-2)Man(a1-3)][GlcNAc(b1-4)]Man(b1-4)GlcNAc(b1-4)GlcNAc
# Procedure, shortened: as §1
# [30] = biological target: Neu5Ac(a2-3)Gal(b1-4)GlcNAc(b1-3)Gal
# Procedure, shortened: as §1
# [31] = biological target: Neu5Ac(a2-3)Gal(b1-4)GlcNAc(b1-3)Gal(b1-4)GlcNAc(b1-3)Gal(b1-4)GlcNAc(b1-2)Man(a1-3)[Neu5Ac(a2-3)Gal(b1-4)GlcNAc(b1-3)Gal(b1-4)GlcNAc(b1-3)Gal(b1-4)GlcNAc(b1-2)Man(a1-6)]GalNAc
# Procedure, shortened: as §1
# [32] = biological target: Neu5Ac(a2-3)Gal(b1-4)GlcNAc(b1-3)[Neu5Ac(a2-3)Gal(b1-4)GlcNAc(b1-6)]GalNAc
# Procedure, shortened: as §1
# [33] = biological target: Neu5Ac(a2-3)Gal(b1-4)GlcNAc(b1-6)[Gal(b1-3)]GalNAc
# Procedure, shortened: as §1
# [34] = biological target: Neu5Ac(a2-6)Gal(b1-3)GlcNAc(b1-3)[Gal(b1-4)GlcNAc(b1-6)]Gal(b1-4)Glc
# Procedure, shortened: as §1
# [35] = biological target: Neu5Ac(a2-6)Gal(b1-4)GlcNAc(b1-2)Man(a1-3)[Gal(b1-4)GlcNAc(b1-2)Man(a1-6)]Man(b1-4)GlcNAc(b1-4)GlcNAc
# Procedure, shortened: as §1
# [36] = biological target: Neu5Ac(a2-6)Gal(b1-4)GlcNAc(b1-6)[Gal(b1-3)GlcNAc(b1-3)]Gal(b1-4)Glc
# Procedure, shortened: as §1
# [37] = biological target: Neu5Ac(a2-6)GlcNAc(b1-4)GlcNAc(b1-4)GlcNAc
# Procedure, shortened: as §1
binder,measurement,setting,value
B1,glycan array binding signal (z-score),[1],2.83
same,glycan array binding signal (z-score),[2],-0.245
same,glycan array binding signal (z-score),Fuc(a1-2)Gal(b1-3)GlcNAc,-0.136
same,glycan array binding signal (z-score),[3],0.011
same,glycan array binding signal (z-score),[4],1.81
same,glycan array binding signal (z-score),[5],-0.23
same,glycan array binding signal (z-score),[6],0.129
same,glycan array binding signal (z-score),[7],1.69
same,glycan array binding signal (z-score),Fuc(a1-3)GlcNAc,-0.336
same,glycan array binding signal (z-score),[8],0.002
same,glycan array binding signal (z-score),Gal(a1-3)Gal(b1-3)GlcNAc,1.89
same,glycan array binding signal (z-score),[9],-0.21
same,glycan array binding signal (z-score),[10],-0.363
same,glycan array binding signal (z-score),[11],0.207
same,glycan array binding signal (z-score),Gal(b1-2)Gal,1.45
same,glycan array binding signal (z-score),Gal(b1-3)Gal(b1-4)GlcNAc,-0.145
same,glycan array binding signal (z-score),[12],-0.448
same,glycan array binding signal (z-score),[13],-0.504
same,glycan array binding signal (z-score),[14],3.13
same,glycan array binding signal (z-score),Gal(b1-4)Gal,-0.308
same,glycan array binding signal (z-score),Gal(b1-4)GlcNAc,-0.171
same,glycan array binding signal (z-score),[15],-0.483
same,glycan array binding signal (z-score),[16],1.54
same,glycan array binding signal (z-score),[17],3.32
same,glycan array binding signal (z-score),[18],-0.434
same,glycan array binding signal (z-score),Gal3S(b1-3)GlcNAc,-0.055
same,glycan array binding signal (z-score),Gal3S(b1-4)Glc6S,3.06
same,glycan array binding signal (z-score),[19],1.9
same,glycan array binding signal (z-score),[20],7.57
same,glycan array binding signal (z-score),Gal4S6S(b1-4)GlcNAc,0.072
same,glycan array binding signal (z-score),Gal6S(b1-4)GlcNAc,0.396
same,glycan array binding signal (z-score),[21],0.521
same,glycan array binding signal (z-score),[22],-0.352
same,glycan array binding signal (z-score),GalNAc(b1-4)GlcNAc,-0.187
same,glycan array binding signal (z-score),[23],-0.509
same,glycan array binding signal (z-score),[24],0.476
same,glycan array binding signal (z-score),[25],-0.002
same,glycan array binding signal (z-score),Kdn(a2-3)Gal(b1-4)Glc,0.117
same,glycan array binding signal (z-score),[26],-0.463
same,glycan array binding signal (z-score),[27],0.079
same,glycan array binding signal (z-score),[28],-0.244
same,glycan array binding signal (z-score),[29],-0.572
same,glycan array binding signal (z-score),[30],-0.466
same,glycan array binding signal (z-score),[31],2.52
same,glycan array binding signal (z-score),[32],-0.03
same,glycan array binding signal (z-score),[33],-0.173
same,glycan array binding signal (z-score),[34],-0.454
same,glycan array binding signal (z-score),[35],6.46
same,glycan array binding signal (z-score),[36],-0.313
same,glycan array binding signal (z-score),[37],0.006
